High-throughput results (PubChem BioAssay)
Most compounds without a hit are left out; they make up all but 2% or so of the library.
Abeta rescue: A-beta toxicity reversal in yeast; 410,000 tested, 0.063% active; AID 1347071; yeast expressing A-beta42, growth rescue, OD600, 48 h; response scale: 0% DMSO, 100% iron-clioquinol control; Potency, µM (titrated, usually from 46.1 µM), hits mostly activators; also: nearly all actives have a fitted effect of over 55% in size
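Yeast A-beta toxicity model in growth medium with pinned compounds, 48 h at 30 C; growth read as absorbance at 600 nm. Normalized to FeCl3/clioquinol equimolar mix (positive) and DMSO (negative).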
TDP-43 yeast inh: TDP-43 toxicity inhibition in yeast. TDP-43 expressing yeast growth rescue, BacTiter-Glo, 24 h. AID 652104. Potency, µM (top dose mostly 46.1 µM), without a hit: top-dose growth rescue (activation), usual class: activators. 410,000 tested, 1.8% active; also: % of control where 0% means no effect; nearly all actives have a fitted effect of over 50% in size
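Growth rescue of TDP-43-toxic yeast measured as ATP luminescence (BacTiter-Glo). Cells grown to mid-log in raffinose, induced in galactose at OD600=0.02, exposed to compound 24 hr at 30 deg C.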
FUS yeast rescue: suppressors of FUS proteinopathy in yeast | S. cerevisiae FUS-expressing, growth rescue, OD600, 24 h | AID 1347120 | 390,000 tested, 0.24% active | Potency, µM (top dose mostly 76.6 µM), most hits filed as activators;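 also: plate controls were DMSO vehicle for no effect and reference control for full effect; nearly all actives have a fitted effect of over 55% in size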
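Absorbance at 600 nm, taken 24hr after compound addition, measured rescue of FUS-yeast growth at 30C. Induction used 2% galactose with seeding at OD 0.005. Controls: CP55940 from 92uM final, DMSO only.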
aSyn yeast inh: inhibitors of alpha-synuclein toxicity in yeast. Yeast expressing alpha-synuclein, growth rescue, BacTiter-Glo, 24 h. Potency, µM (series often up to 46.1 µM), inactives show top-dose growth rescue (activation), usual class: activators. 370,000 tested, 0.14% active. AID 652106; also: % of control where 0% means no effect; nearly all actives have a fitted effect of over 65% in size
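Screening used galactose-induced yeast with toxic alpha-synuclein levels, exposed to compound for 24 hr at 30 deg C. Cell growth, read with BacTiter-Glo luminescence, gave the measured signal.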
Glioma ERSR ind: inducers of ER stress response in human glioma cells. U87-MG GRP78 promoter luciferase reporter, 16 h. Potency, µM, without a hit: top-dose activation, most hits filed as activators. 420,000 tested, 0.02% active; also: series mostly up to about 76 µM; % of control where 0% means no effect; nearly all actives have a fitted effect of over 35% in size
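Stably transfected U87-MG human glioma cells carrying a GRP78-based luminescent sensor were seeded at 1000 cells/well, pin-dosed with compounds and incubated 16 h. Luciferase reagent was then added, and end-point luminescence was read after 10 min at room temperature.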
MBNL1 CUG block: blocks human MBNL1 binding to CUG repeat RNA; Q9NR56; TR-FRET MBNL1-His/biotin-(CUG)12 binding, 665/545 ratio; Potency, µM (titrated, usually from 57.5 µM), for inactives: top-dose activity change, negative = inhibition, most hits filed as inhibitors; 280,000 tested, 0.036% active; active = well fitted inhibition curve with a large enough effect in the signal ratio, with a control signal flat, not every such curve was filed as active; inconclusive = small, poorly fitted or top-dose-only effect, or effect the other way, or a change in a side signal; inactive = no such curve, though single readings can be large or run the other way; the % refers to the signal ratio; also: % is scaled to controls: 0 for no effect and ±100 for the full control effect
Target sequence (Q9NR56 whole entry, looked up): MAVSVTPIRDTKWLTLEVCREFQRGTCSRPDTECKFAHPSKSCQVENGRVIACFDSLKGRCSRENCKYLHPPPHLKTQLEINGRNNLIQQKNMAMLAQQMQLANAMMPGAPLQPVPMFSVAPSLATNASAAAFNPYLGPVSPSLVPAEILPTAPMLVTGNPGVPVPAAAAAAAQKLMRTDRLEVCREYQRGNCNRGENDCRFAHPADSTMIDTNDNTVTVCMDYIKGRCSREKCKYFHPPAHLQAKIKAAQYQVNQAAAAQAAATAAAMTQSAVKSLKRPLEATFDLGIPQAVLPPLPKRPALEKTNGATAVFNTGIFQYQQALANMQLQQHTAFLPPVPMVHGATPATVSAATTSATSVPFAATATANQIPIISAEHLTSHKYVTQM
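Ratiometric TR-FRET (665 over 545 nm, excitation 340 nm) tracks disruption of MBNL1-His/biotin-(CUG)12 complex after 60 min at room temperature, with compounds at 92 nM to 58 uM final.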
* marks the source's active call; other numbers are inactive results; i = inactive; u = inconclusive; x = no result shown; [ ] = another dose, or the depositor's remark. Unless noted, calls follow the shape of the dose curve; as a rule, active = well fitted curve in the direction sought with a large enough effect; inconclusive = small, poorly fitted or top-dose-only effect, or another doubt; inactive = no such curve, though single readings can be large; an effect the other way counts as inactive or inconclusive. Potency is read from the fitted curve at half-maximal effect.

SMILES | Abeta rescue | TDP-43 yeast inh | FUS yeast rescue | aSyn yeast inh | Glioma ERSR ind | MBNL1 CUG block
COc1ccc(CN2CCOc3ccc(CN4CCN(CCO)CC4)cc3C2)c2ccccc12 | x | x | x | x | -4.4% | x
CCOC(=O)c1cnc2ccc(OCC)cc2c1N(C)Cc1ccccc1 | i | 22.4µM* | i | 14.4% | -3.0% | x
CCOC(=O)c1noc2ncn(Cc3ccc([N+](=O)[O-])cc3)c(=O)c12 | i | 20µM* | i | x | -4.7% | x
CCc1cc(C(=O)Nc2ccc(C)cc2Br)cs1 | i | 12.6µM* | i | -0.9% | -1.1% | -6.4%
O=C(c1ccc(F)c(F)c1)N1CCOc2ccc(CN3CCN(Cc4ccccn4)CC3)cc2C1 | x | x | x | x | -2.5% | x
Cc1ccc(N=Cc2ccc[nH]2)c(O)c1 | i | -22.9% | 35.5µM* | -1.8% | 0.5% | 10.9%
Cc1cnc(C)c(-c2cccc3c2OC(CNC(=O)CN2C(=O)c4ccccc4C2=O)C3)n1 (configuration not stated) | x | x | x | x | -2.7% | x
CC1(C)Cc2cccc(OCC(=O)Nc3ccccc3F)c2O1 | i | u | i | u | -4.9% | x
COc1ccc(C(=O)NCC2Cc3c(F)ccc(-c4nc(C)cnc4C)c3O2)cc1F (configuration not stated) | x | x | x | x | -5.4% | x
O=C(ON=C1CCN(S(=O)(=O)c2ccccc2)CC1)c1ccccc1 | i | 20µM* | i | 0.7% | -5.8% | -10.0%
OC(c1cccc(Cl)c1)c1nc(-c2ccccc2)cs1 (configuration not stated) | i | 14.1µM* | i | u | -0.9% | x
C=C1C(=O)[C@]23C[C@H]1CC[C@H]2[C@]1(C)[C@@H](OC(C)=O)CC[C@@](C)(C(=O)OC)[C@H]1C[C@@H]3OC(C)=O | i | 17.8µM* | i | 17.4% | -12.2% | x
O=C(NC(=S)Nc1ccccc1N1CCCCC1)c1ccccc1 | i | 11.2µM* | i | -12.5% | -4.2% | 14.4%
O=C(CCn1cnc2onc(-c3ccc(F)cc3)c2c1=O)N1CCN(c2ccc(F)cc2)CC1 | i | u | i | x | -3.4% | x
O=C(c1cnn(-c2nccc(-c3ccccc3F)n2)c1C1CC1)N1CCN(CCO)CC1 | x | x | x | x | -2.9% | x
COc1ccc2nc(N(Cc3cccnc3)C(=O)Cc3ccccc3)sc2c1 | i | 31.6µM* | i | x | -1.4% | x
CN(C(=O)CCc1nc(-c2ccccc2F)no1)c1ccccc1 | i | -9.0% | i | -0.7% | 5.8% | 6.1%
O=C(NCC1CCC2(CCN(Cc3ccccc3O)CC2)O1)C1CCCO1 (configuration not stated) | x | x | x | x | -3.5% | x
CCc1nc(SCc2ccc(Cl)cc2)n[nH]1 | i | 12.6µM* | i | 3.4% | 4.8% | -2.0%
CCOC(=O)c1cnc(-n2nc(C)cc2C)nc1Nc1ccccc1OC | x | x | x | x | x | -13.1%
CCCCCC[C@H](CC)CN(C(=O)Oc1ccccc1)c1ccccc1 | x | x | i | x | x | x
O=C(NC1CCCCN(Cc2cccc(C(F)(F)F)c2)C1=O)c1ccc(Cl)c(Cl)c1 (configuration not stated) | x | x | i | x | x | x
CN(CC(=O)Nc1ccc(Cl)c(C(F)(F)F)c1)C(=O)c1ccc(N2CCOCC2)c([N+](=O)[O-])c1 | i | -21.9% | 31.6µM* | 2.8% | -1.3% | x
CN(c1ccccc1C(=O)Nc1cccc([N+](=O)[O-])c1)S(=O)(=O)c1ccccc1 | i | 22.4µM* | i | 2.3% | -1.1% | u
COc1ccc2c(c1)OC(C)CN(CCNC(=O)c1ccc(-n3cccn3)cc1)C2 (configuration not stated) | x | x | x | x | -4.6% | x
SMILES | Abeta rescue | TDP-43 yeast inh | FUS yeast rescue | aSyn yeast inh | Glioma ERSR ind | MBNL1 CUG block
CCOc1ccc(C2=CC(=O)C[C@H](c3ccc(OC)cc3)C2)cc1 | i | 12.6µM* | i | 12.4% | 3.6% | x
COC(=O)[C@]12C[C@H](CC(=O)NCC3CCCCC3)C(=O)N(Cc3ccc4c(c3)OCO4)C1=C[C@H](C(C)C)O[C@@H]2C1CC1 | x | x | 14.1µM* | x | x | x
O=C(O)C1CCN(C(=O)c2ccccc2N2C(=O)[C@@H]3Cc4c([nH]c5ccccc45)C(c4cccc(Cl)c4)N3C2=O)CC1 (some centres not stated) | i | 0.0% | 12.6µM* | 2.2% | -2.3% | 0.3%
Cc1nc2ccccn2c1C(=O)CSc1ccccc1Cl | i[9.22 µM] | 35.5µM* | i | 8.6% | 0.1% | -0.5%
Cc1ccc2nc(N3CCC(C(=O)O)CC3)nc(-c3ccccc3)c2c1 | i | 22.4µM* | i | 12.0% | -1.0% | 16.7%
CCC(=O)N[C@@H]1c2ccccc2C2(CCN(Cc3cnc(N(C)C)s3)CC2)[C@H]1OC | x | x | x | x | -1.2% | x
CCNc1nc(N)nc(-c2cc(Cl)ccc2O)n1 | i | 3.16µM* | i | 1.6% | -7.4% | 5.9%[11.5 µM]
O=C(c1noc2c1CCCCC2)N1CCN(c2cccc(Cl)c2)CC1 | i | 8.91µM* | i | x | -2.2% | x
O=C(CSc1nccn(-c2cccc(F)c2)c1=O)Nc1ccc(Cl)cc1F | i | 17.8µM* | i | -77.6% | -2.4% | 29.6%
Cc1oc(-c2ccccc2NC(=O)c2ccccn2)nc1CNC(=O)c1ccc(Oc2ccccc2)o1 | x | x | x | x | -0.8% | x
Cc1ncc2c(c1CNC(=O)c1ccccc1F)CCN(C(=O)c1ccccc1-n1cccn1)C2 | x | x | x | x | -4.2% | x
COc1ccc(OC)c(/C=C/C(=O)N2CCN(S(=O)(=O)c3cc(C)ccc3C)CC2)c1 | i | 8.2% | 31.6µM* | 1.3% | -5.1% | x
O=S(=O)(NCCSCc1c(Cl)cccc1Cl)c1ccc2c(c1)OCCO2 | i | 35.5µM* | i | 6.4% | -2.6% | 6.3%
Cc1cc(Nc2cccc(Cl)c2)nc2ccc(NC(=O)Cc3ccc(Cl)cc3)cc12 | i | u | u | x | -1.9% | x
CC(C)CNC(=O)COC(=O)c1cncc(Br)c1 | i | -18.6% | 4.47µM* | 0.0% | -1.8% | -5.2%
COc1ccc(C(C)N(C)Cc2nc(N3CCN(C(=O)c4ccco4)CC3)c3ccccc3n2)cc1 (configuration not stated) | x | x | x | x | 0.5% | x
COc1ccc(NS(=O)(=O)c2ccc3ccccc3c2)c2ncccc12 | 4.47µM* | u | i | u | -6.3% | 0.5%
Cc1nc2ccccn2c1C(=O)CSc1ccc(Cl)cc1Cl | i | u | i | 5.6% | -6.2% | 2.8%
CCn1nccc1C(=O)Nc1cc(Cl)cc(Cl)c1 | i | 20µM* | i | 2.5% | 4.1% | -5.9%
CC(C)N1CCCCC(NC(=O)c2ccc(F)cc2)C1=O (configuration not stated) | x | x | i | x | x | x
COC1=C(C(=O)O)N2C(=O)[C@@H](NC(=O)C(N)C3C=CCC=C3)[C@H]2SC1 (some centres not stated) | x | x | x | x | -2.0% | x
O=C(CCCCCN1C(=O)C2C3C=CC(C3)C2C1=O)Nc1ccc2ncccc2c1 (configuration not stated) | x | x | i | x | x | x
